WRN helicase inh = blocks human WRN helicase; WRN helicase unwinding, fluorescent forked duplex, kinetic; 360,000 tested, 0.46% active; Potency, µM (titrated, usually from 114 µM), for inactives: at the highest dose activity change, negative = inhibition, most hits filed as inhibitors; Q14191; note: potency is the fitted concentration of half-maximal effect; nearly all actives have a fitted effect of over 55% in size
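Enzyme (20 nM final) and test compound sit together 15 min at room temperature before substrate addition. Substrate is a single-forked duplex oligonucleotide (100 nM) labelled with fluorophore and quencher, with 2 mM ATP; helicase unwinding raises red fluorescence, read kinetically.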
FEN1 inhibitor = blocks human flap endonuclease 1 | P39748 | Recombinant FEN1 flap cleavage, fluorescence, 15 min | Potency, µM (top dose mostly 114 µM), inactives show top-dose activity change, negative = inhibition, usual class: inhibitors | 390,000 tested, 0.35% active | AID 588795; note: potency is the fitted concentration of half-maximal effect; nearly all actives have a fitted effect of over 65% in size
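FEN1 at 10 nM, compound pretreatment for 15 min (room temperature), 50 nM final substrate to initiate; endpoint reads at 0 and 15 min; DMSO-only plates used as vehicle background.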
APE1 inh-1 = inhibitors of human APE1 endonuclease; AID 2517; recombinant APE1, TAMRA/BHQ-2 abasic DNA cleavage fluorescence; 350,000 tested, 0.35% active; P27695; Potency, µM (highest dose often 65.8 µM), without a hit: at the highest dose activity change, negative = inhibition, most hits filed as inhibitors;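 note: potency is the fitted concentration of half-maximal effect; plate controls were vehicle for no effect and reference inhibitor for full effect; nearly all actives have a fitted effect of over 55% in size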
Target sequence (P27695 whole entry, looked up): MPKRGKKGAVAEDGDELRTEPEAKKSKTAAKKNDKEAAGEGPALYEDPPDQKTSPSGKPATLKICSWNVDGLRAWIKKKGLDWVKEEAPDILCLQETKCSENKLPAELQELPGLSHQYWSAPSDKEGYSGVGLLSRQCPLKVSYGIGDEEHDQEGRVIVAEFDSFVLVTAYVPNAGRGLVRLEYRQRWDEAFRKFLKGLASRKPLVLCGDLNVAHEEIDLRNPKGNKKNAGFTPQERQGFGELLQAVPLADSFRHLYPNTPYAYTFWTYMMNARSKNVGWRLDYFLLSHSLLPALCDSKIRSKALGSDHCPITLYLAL
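APE1 at 0.75 nM preincubated 15 min at room temperature with compound. Reaction then started with 50 nM double-stranded THF-abasic substrate labelled with TAMRA/BHQ-2, and 525/598 nm fluorescence read kinetically. Activity taken as third-minus-first read difference, normalized to DMSO and NSC13755 controls.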
PI5P4Ka inh = inhibitors of human PI5P4K alpha | PI5P4Kalpha enzyme, ADP-Glo luminescence, 60 min; hits give low values | max response, % | 330,000 tested, 1.2% active | AID 652105; active = max response of -50% or lower; inconclusive = between -30% and -50%; inactive = -30% or higher; note: value at the top dose of about 77 µM
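Luminescence from ADP-Glo served as readout of PI5P4Kalpha activity in a qHTS format. Reaction: enzyme, substrate, compound, ATP at 5 microM final, 60 min at RT.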
RECQ1 helicase = blocks DNA unwinding by human RECQ1; P46063; RECQ1 DNA unwinding, red fluorescence kinetic read; Potency, µM (titrated, usually from 57.3 µM), for the others: top-dose activity, negative = inhibition, usual class: inhibitors; 240,000 tested, 0.54% active; AID 2549;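 note: potency is the fitted concentration of half-maximal effect; plate controls were vehicle for no effect and no enzyme for full effect; nearly all actives have a fitted effect of over 30% in size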
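50 nM RECQ1T1 preincubated 15 min with compound in Tris pH 8.0 buffer with MgCl2, DTT, Tween-20 and 2.5 ug/ml poly(dI-dC); started with 200 nM TAMRA/BHQ-2 forked duplex and 2 mM ATP. Unwinding read as fluorescence (525/598 nm), two reads 2 h apart.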
BLM inh = Bloom syndrome helicase (human) inhibition; 350,000 tested, 0.2% active; recombinant BLM DNA unwinding, fluorescence dequenching; AID 2528; Potency, µM (doses to about 56.1 µM), for inactives: top-dose activity change, negative = inhibition, hits mostly inhibitors;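 note: potency is the fitted concentration of half-maximal effect; plate controls were vehicle for no effect and no enzyme for full effect; nearly all actives have a fitted effect of over 35% in size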
DNA dye displace = displaces fluorescent dye from DNA, flagging APE1 artifacts. shares compounds with APE1 inh-1. DNA fluorescent dye displacement counterscreen, fluorescence. Potency, µM (series often up to 28.5 µM), without a hit: top-dose activity change, negative = inhibition, most hits filed as inhibitors. 480 tested, 7% active;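 note: loss of thiazole orange fluorescence as the dye is displaced from duplex DNA; potency is the fitted concentration of half-maximal effect; 0% = ThO with dsDNA and no compound and -100% = ThO without dsDNA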
EndoIV counter = blocks E. coli endonuclease IV DNA cleavage | Potency, µM (series often up to 27.1 µM), without a hit: top-dose activity change, negative = inhibition, hits mostly inhibitors | E. coli Endo IV, fluorogenic AP-site DNA cleavage | shares compounds with APE1 inh-1 | AID 2565 | 560 tested, 4% active;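 note: potency is the fitted concentration of half-maximal effect; plate controls were uninhibited enzyme wells for no effect and no enzyme buffer wells for full effect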
APE1 inh-2 = APE1 (human) endonuclease inhibition, confirmation | shares compounds with APE1 inh-1 | purified APE1, fluorogenic abasic-site DNA cleavage | Potency, µM (titrated, usually from 57.1 µM), inactives show at the highest dose activity change, negative = inhibition, actives largely listed as inhibitors | 750 tested, 44% active | AID 2572; note: potency is the fitted concentration of half-maximal effect; nearly all actives have a fitted effect of over 30% in size
APE1 FP = APE1 (human) DNA binding inhibition, fluorescence polarization; shares compounds with APE1 inh-1; Potency, µM (doses to about 28.5 µM), for inactives: at the highest dose activity, negative = inhibition, actives largely listed as inhibitors; 480 tested, 7% active; APE1 binding to TAMRA-labelled double-stranded DNA, fluorescence polarization displacement; note: potency is the fitted concentration of half-maximal effect
* marks the source's active call; other numbers are inactive results; i = inactive; ? = inconclusive; nt = no result given; [ ] = another dose, or the depositor's remark. Hits are enriched below; roughly 1.5% of the tested compounds scored in any of these assays. Unless noted, calls come from the whole dose curve; as a rule, active = well fitted curve in the direction sought with a large enough effect; inconclusive = small, poorly fitted or top-dose-only effect, or another doubt; inactive = no such curve, though single readings can be large; an effect the other way counts as inactive or inconclusive. Unless noted, % is set by controls: 0 for no effect and ±100 for the full control effect.

SMILES	WRN helicase inh	FEN1 inhibitor	APE1 inh-1	PI5P4Ka inh	RECQ1 helicase	BLM inh	DNA dye displace	EndoIV counter	APE1 inh-2	APE1 FP
O=C1NC(=O)N(c2ccc3c(c2)OCO3)C(=O)/C1=C\c1ccc(-c2ccccc2C(=O)O)o1	56.2µM*	?	20µM*	-51.8*	-16.4%	-1.7%	13.9%	-3.5%	10µM*	4.6%
O=C1NC(=O)N(c2ccc3c(c2)OCO3)C(=O)/C1=C/c1ccc(N2CCCCC2)o1	-5.3%	6.7%	-7.3%	-9.4	-3.1%	-0.8%	nt	nt	nt	nt
Cc1cc(/C=C2/C(=O)NC(=O)N(Cc3ccco3)C2=O)c(C)n1-c1ccccc1	?	4.1%	?	?	28.2µM*	-27.6%	4.0%	8.4%	?	-3.2%
CCCCCCCC(=O)Cl	nt	nt	-4.1%	nt	-4.8%	nt	nt	nt	nt	nt
CC1=C2C3OC(=O)C(C)C3CC[C@@]2(C)C=CC1=O (some centres not stated)	6.9%	11.8%	?	-5.2	-16.2%	1.7%	nt	-4.5%[57.1 µM]	-4.3%	nt
C/C=C(/C)C(=O)O[C@H]1C(C)=C2C([C@@H]1OC(=O)CCCCCCC)[C@@](C)(OC(C)=O)C[C@@H](OC(=O)CCC)[C@@]1(O)[C@H]2OC(=O)[C@@]1(C)O (some centres not stated)	nt	nt	-3.9%	nt	-15.2%	nt	nt	10µM*	?	nt
COc1ccc(/C=C2\C(=O)NC(=O)N(Cc3ccccc3)C2=O)c(OC)c1OC	-5.9%	?	3.3%	-29.4	i	-7.4%	nt	nt	nt	nt
Cc1cc(/C=C2\C(=O)NC(=O)N(c3ccc(Cl)cc3)C2=O)c(C)n1-c1cccc(C(=O)O)c1	?	?	-25.3%	?	nt	-6.2%	nt	nt	nt	nt
Cc1cc(/C=C2\C(=O)NC(=O)N(c3cccc(F)c3)C2=O)c(C)n1-c1cc(C(=O)O)cc(C(=O)O)c1	?	?	?	-81.3*	i	-5.7%	-7.4%	-5.3%	?	-1.6%
CN1Cc2ccccc2[C@@H]2c3cccc4[nH]cc(c34)C[C@H]21	nt	nt	?	nt	-11.1%	2.2%	-5.8%[57.1 µM]	-22.0%[57.1 µM]	?	-9.1%[57.1 µM]
CC[C@@]1(O)C(=O)OCc2c1cc1n(c2=O)Cc2cc3ccccc3nc2-1	nt	-1.1%	9.4%	nt	-3.1%	5.2%	nt	-4.6%[57.1 µM]	-22.5%	nt
CC(c1nccs1)N(C)C(=O)c1cn(Cc2cccc3ccccc23)nn1 (configuration not stated)	-3.1%[57.1 µM]	16.4%	50.7%	2.5	nt	5.2%	nt	nt	nt	nt
CCN(CC)c1ccc(/C=C2\C(=O)NC(=S)N(C)C2=O)o1	-18.3%	4.9%	15.9%	-3.4	-13.4%	-1.0%	nt	nt	nt	nt
Cc1cccc(N2C(=O)NC(=O)/C(=C\c3ccc(N4CCOCC4)cc3)C2=O)c1	?	-3.2%	?	?	-3.2%	-0.3%	nt	nt	nt	nt
CCC1CN2CCc3cc(OC)c(OC)cc3C2CC1CC1NCCc2cc(OC)c(OC)cc21 (configuration not stated)	nt	nt	-4.7%	nt	20.4%	-4.4%	nt	nt	nt	nt
CCc1c(C(=O)OC)ncc2[nH]c3cc(OC)c(OC)cc3c12	nt	nt	-8.7%	nt	-3.9%	nt	nt	-54.1%[57.1 µM]	-27.1%	nt
COc1ccccc1N1C(=O)NC(=O)/C(=C\c2cnn(-c3ccccc3)c2)C1=O	?	-2.7%	-0.7%	?	-3.3%	-11.7%	nt	nt	nt	nt
c1ccc(P(c2ccccc2)c2ccccc2)cc1	nt	nt	24.8%	nt	-11.1%	nt	nt	nt	nt	nt
CC(=O)OCC1=C(C(=O)O)N2C(=O)C(NC(=O)CCCC(N)C(=O)O)C2SC1 (configuration not stated)	nt	nt	22.4µM*	nt	3.3%	?	-1.3%[57.1 µM]	27.3%[57.1 µM]	-7.3%	30.2%[57.1 µM]

Screens (PubChem)
